These results are taken from PubChem BioAssay (NCI).

Test systems include SK-MEL-2 melanoma; SN12C renal; UO-31 renal; TK-10 renal; ACHN renal; CAKI-1 renal; A498 renal; CCRF-CEM leukemia; MOLT-4 leukemia.
Common to all, as to assay: NCI-60 one-dose screen, 48 h (100 = growth as untreated, 0 = no growth, -100 = all killed)
Common to all, as to conditions: 10 µM

Compounds without any hit were thinned out: in the full panel of roughly 83,000, 20% have a hit.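 Cells were grown in 96-well plates and exposed to the test compound at a single concentration for 48 hours; results are reported as percent growth, with values below 10 considered active.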 Unmarked numbers belong to inactive results. Active and inactive are the calls of the source.

For the compound `CN1CCN(c2nc(-c3cccnc3)nc3sc4c(c23)CCCCCC4)CC1`, the growth is 114% in the experiment on SK-MEL-2 melanoma; 90.8% in the experiment with SN12C renal; 75% with UO-31 renal; 108% in the experiment with TK-10 renal; 89.6% in the experiment with ACHN renal; 86.7% with CAKI-1 renal. Also, the growth in the experiment with A498 renal is 99.3%; in the experiment on CCRF-CEM leukemia it was 92.4%; in the experiment on MOLT-4 leukemia, 39.6%.
On to `N=C(N)c1ccc(-c2ccc(-c3ccccc3)s2)cc1F`, for which the growth with SK-MEL-2 melanoma is -83.8% (active); with SN12C renal it was -83.6% (active); in the experiment on UO-31 renal, -91.2% (active); in the experiment on TK-10 renal, -95% (active); in the experiment with CAKI-1 renal, -81.3% (active); with A498 renal, -88.6% (active). In addition, the results for the growth in the experiment on CCRF-CEM leukemia and with MOLT-4 leukemia were -60.9% (active) and -75.5% (active), respectively.
With `COc1ccc(Cn2cc3c(c2-c2cc(OC)c(OC)c(OC)c2)CCc2cnoc2-3)cc1[N+](=O)[O-]`, the growth with SK-MEL-2 melanoma was 43.4%; with SN12C renal, 43.4%; in the experiment with UO-31 renal, 36.9%; in the experiment on TK-10 renal, 76.4%; with ACHN renal, 60.4%; in the experiment with CAKI-1 renal it was 16.1%. The growth was 45.2% in the experiment with A498 renal, 22% in the experiment with CCRF-CEM leukemia and 30% in the experiment with MOLT-4 leukemia.
`CCc1ccc(Nc2cc(C)nc3nc(C)nn23)cc1`: the growth with SK-MEL-2 melanoma is 14.5%; in the experiment on SN12C renal it was 26.2%; in the experiment with UO-31 renal it was 13.4%; in the experiment on TK-10 renal, -6.1% (active); in the experiment on ACHN renal it was -2.86% (active); in the experiment on CAKI-1 renal it was 0.395% (active). Further, the growth in the experiment on A498 renal is 34.7%; in the experiment on MOLT-4 leukemia, -20.7% (active).
`COc1cc(OC)cc(-c2n/c(=C\c3c(O)[nH]c4ccc(OC)cc34)cc3c2=Nc2ccccc2-3)c1`: the growth is 108% in the experiment on SK-MEL-2 melanoma; 107% with SN12C renal; 71.2% in the experiment with UO-31 renal; 125% in the experiment on TK-10 renal; 114% in the experiment on ACHN renal; 90.6% in the experiment on CAKI-1 renal. The values for the growth in the experiment with A498 renal and with MOLT-4 leukemia were 90.6% and 12.4%, respectively.
As for `O=C1NN(c2ccccc2)C(c2cccnc2)=N/C1=C\c1cccnc1`, the growth with SK-MEL-2 melanoma was 103%; with SN12C renal it was 102%; in the experiment with UO-31 renal, 82.7%; in the experiment with TK-10 renal it was 110%; in the experiment on ACHN renal it was 95.4%; in the experiment with CAKI-1 renal it was 89%. In addition, the growth in the experiment with A498 renal was 52.3%; with CCRF-CEM leukemia, -22% (active); in the experiment with MOLT-4 leukemia it was 96.4%.
Take `Cc1ccccc1[P+](Cc1ccccc1)(c1ccccc1)c1ccccc1`: the growth with SK-MEL-2 melanoma is -23.1% (active); in the experiment on SN12C renal it was 29.9%; in the experiment with UO-31 renal it was 67.8%; in the experiment with TK-10 renal it was 21.4%; with ACHN renal it was 75.6%; in the experiment with CAKI-1 renal, 86.8%. In addition, the growth in the experiment on A498 renal was 37%; with MOLT-4 leukemia, 19.3%.
With `COc1ccc(NC(=O)c2sc3nc4c(cc3c2N)C(O)CCC4)cc1` (stereo unspecified), the growth in the experiment with SK-MEL-2 melanoma was 96%; in the experiment on SN12C renal, 99.8%; with UO-31 renal it was 86.4%; with TK-10 renal, 122%; with ACHN renal, 113%; in the experiment with CAKI-1 renal, 92.7%. Moreover, the growth with A498 renal is -8.3% (active); in the experiment on MOLT-4 leukemia, 92.8%.
On to `COc1ccc(S(=O)(=O)Nc2ccc(OCc3nnc(-c4ccc(Cl)cc4)o3)c(F)c2)cc1`, for which the growth with SK-MEL-2 melanoma is 40.6%; with SN12C renal, 68.1%; with UO-31 renal, 51.3%; in the experiment with ACHN renal it was 56.6%; in the experiment on CAKI-1 renal it was 54.6%; with A498 renal, 47%. Besides, the growth in the experiment with CCRF-CEM leukemia is 54.5%; in the experiment on MOLT-4 leukemia it was 36%.
Consider `COc1ccc(-c2cc(=O)n(-c3nc4ccccc4[nH]3)[nH]2)cc1OC`, for which the growth is 51% with SK-MEL-2 melanoma; 75% in the experiment with SN12C renal; 56.1% in the experiment on UO-31 renal; 93.9% in the experiment with TK-10 renal; 38.7% in the experiment on CAKI-1 renal; 30.9% in the experiment on A498 renal. Besides, the results for the growth in the experiment on CCRF-CEM leukemia and in the experiment with MOLT-4 leukemia were -4.05% (active) and -32% (active), respectively.
As for `COc1ccc2nc(-c3ccccc3)cc(C(C)=O)c2c1`, the growth in the experiment on SK-MEL-2 melanoma is 96.6%; with UO-31 renal, 73.8%; with TK-10 renal it was 89.7%; in the experiment on ACHN renal, 97.7%; in the experiment on CAKI-1 renal, 87.9%; in the experiment on A498 renal, 74.8%. The growth in the experiment on CCRF-CEM leukemia was 91.2%; in the experiment with MOLT-4 leukemia it was 73.1%.
As to `Cc1cc(C)c2c(Nc3ncnc4c3sc3nc(C)cc(C)c34)n[nH]c2n1`, the growth is 114% in the experiment with SK-MEL-2 melanoma; 99.3% with SN12C renal; 90.9% with UO-31 renal; 93.6% in the experiment on ACHN renal; 101% in the experiment on CAKI-1 renal; 92.3% in the experiment on A498 renal. Further, the growth with CCRF-CEM leukemia is 95.3%; in the experiment with MOLT-4 leukemia, 94.1%.
With `c1ccc(CNc2nc(Nc3ccc(-c4nc5ccccc5[nH]4)cc3)c3cn[nH]c3n2)cc1`, the growth in the experiment with SK-MEL-2 melanoma was -59.2% (active); in the experiment on UO-31 renal, 29.9%; with TK-10 renal, 20.4%; in the experiment on ACHN renal, -5.37% (active); in the experiment with CAKI-1 renal it was 7.33% (active); in the experiment on A498 renal, 27.6%. The growth in the experiment with CCRF-CEM leukemia is 9.8% (active); in the experiment with MOLT-4 leukemia it was -39.7% (active).
Consider `C/C(=N/NC(=O)c1sc(=S)n(C)c1N)c1cc2cc(Cl)ccc2o1`, for which the growth in the experiment with SK-MEL-2 melanoma was 98.9%; in the experiment on SN12C renal, 90.8%; in the experiment with TK-10 renal, 101%; in the experiment on ACHN renal, 96%; in the experiment with CAKI-1 renal, 117%; with A498 renal, -3.76% (active). For the same compound, the growth with CCRF-CEM leukemia was 81.8%; in the experiment with MOLT-4 leukemia, 76.5%.
For the compound `CCCc1ccnc(NS(=O)(=O)c2ccc(N)cc2)n1`, the growth in the experiment with SK-MEL-2 melanoma was 97.7%; with UO-31 renal, 86.5%; with TK-10 renal it was 93.4%; with ACHN renal it was 112%; in the experiment with CAKI-1 renal, 103%; in the experiment on A498 renal, 79.2%. The growth was 46.4% with CCRF-CEM leukemia and 81.9% with MOLT-4 leukemia.
`COc1ccc(-c2ccc(-c3ccc(C(=N)N)c(F)c3)s2)cc1`: the growth in the experiment on SK-MEL-2 melanoma is -75.3% (active); in the experiment on SN12C renal, -79.2% (active); in the experiment on UO-31 renal it was -86.8% (active); with ACHN renal, -89.7% (active); with CAKI-1 renal, -89.8% (active); with A498 renal it was -97.4% (active). The growth was -68.3% (active) in the experiment with CCRF-CEM leukemia and -80.1% (active) with MOLT-4 leukemia.
